This is an account of results in PubChem BioAssay (Tox21).

Values without a mark were called inactive. Records with an inconclusive call do not appear. Active and inactive are the calls of the source. Unless noted, calls follow the shape of the dose curve; as a rule, active = well fitted curve in the direction sought with a large enough effect in the repeat runs; inconclusive = weak or mixed curves; inactive = no such curve, though single readings can be large; an effect the other way counts as inactive or inconclusive.

Test [1] is described as follows: qHTS assay to test for compound auto fluorescence at 535 nm (green) in HEK293 cells (AID 720680). (In qHTS, concentration-response curves come from the screen itself.)
Test [2] can be described thus: qHTS assay to test for compound auto fluorescence at 460 nm (blue) in HEK293 cell free culture (AID 720681). In a few lines:
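Test compounds were pinned into cell-free culture medium (DMEM with 10% FBS) and fluorescence was read directly at Ex/Em 405/460 nm. Signals were expressed as fluorescence equivalents of triamterene, with DMSO vehicle as control.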

Test [3] can be described thus: qHTS assay to test for compound auto fluorescence at 535 nm (green) in HEK293 cell free culture (AID 720682). In a few lines:
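Measurement is a direct plate read of green fluorescence (485 nm in, 535 nm out) after compound addition to serum-supplemented DMEM lacking cells, with fluorescein used to express intensities.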

Test [4] is described as follows: qHTS assay to test for compound auto fluorescence at 590 nm (red) in HEK293 cell free culture (AID 720683). The method, boiled down: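 Tox21 10K library compounds were pinned into cell-free DMEM with 10% FBS and fluorescence was read at excitation 540 nm. Activity is expressed as Rose Bengal sodium equivalency.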
Test [5] in a line: qHTS assay to test for compound auto fluorescence at 590 nm (red) in HepG2 cell free culture (AID 720684). The method, boiled down:
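Ex 540 / Em 590 nm read of compound in cell-free MEM (10% FBS). Rose Bengal sodium reference.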

Test [6] is described as follows: qHTS assay to test for compound auto fluorescence at 460 nm (blue) in HepG2 cell free culture (AID 720685). The method, boiled down:
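Cell-free plates of MEM plus 10% FBS received 23 nL compound or DMSO vehicle; blue-channel (405/460 nm) intensity scored against triamterene as reference fluorophore.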

Test [7] is described as follows: qHTS assay to test for compound auto fluorescence at 535 nm (green) in HepG2 cell free culture (AID 720686).
The nature of test [8]: qHTS assay to test for compound auto fluorescence at 460 nm (blue) in HepG2 cells (AID 720687). In a few lines:
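Cells (2,000/well in MEM with 10% FBS) attached overnight at 37 C, then were exposed to compound or DMSO for 1 hr at 37 C, 5% CO2. Fluorescence read at Ex/Em 405/460 nm, expressed as triamterene-equivalent signal.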

The target in test [9] is Glucocorticoid receptor (Homo sapiens) (UniProt P04150). Description: qHTS assay to identify small molecule agonists of the glucocorticoid receptor (GR) signaling pathway (AID 720691; active = well fitted activation curve with a large enough effect in the signal ratio in the repeat runs, not every such curve was filed as active; the % refers to the signal ratio). In a few lines:
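Steps: seed GR-bla HeLa cells, incubate 4 h at 37 C/5% CO2; pin-transfer DMSO-dissolved compounds; incubate 18 h at 37 C; add LiveBLAzer B/G FRET substrate; after 2 h at room temperature, measure fluorescence.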

Test [10] can be described thus: qHTS assay to identify small molecule antagonists of the glucocorticoid receptor (GR) signaling pathway - cell viability counter screen (AID 720693). Also: nearly all actives have a fitted effect of over 55% in size.
A short description of test [11]: qHTS assay for identifying genotoxic compounds that show differential cytotoxicity against isogenic chicken DT40 cell lines with known DNA damage response pathways - wild type cell line (AID 743012). Also: nearly all actives have a fitted effect of over 60% in size. Also: potency is read from the fitted curve at half-maximal effect. The method, boiled down:
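Cytotoxicity in repair-proficient parental chicken DT40 cells serves as the comparator for Rad54/Ku70- and Rev3-deficient lines. Cells were exposed to compounds for 40 h at 37 C/5% CO2, and ATP-based luminescence (CellTiter-Glo) measured viability.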

A short description of test [12]: qHTS assay for identifying genotoxic compounds that show differential cytotoxicity against isogenic chicken DT40 cell lines with known DNA damage response pathways - Rad54/Ku70 mutant cell line (AID 743015). Also: nearly all actives have a fitted effect of over 60% in size. Also: potency is read from the fitted curve at half-maximal effect.
Test [13] is described as follows: qHTS assay to identify small molecule antagonists of the androgen receptor (AR) signaling pathway - cell viability counter screen (AID 743033; also: nearly all actives have a fitted effect of over 45% in size).
The nature of test [14]: qHTS assay to identify small molecule antagonists of the androgen receptor (AR) signaling pathway using the MDA cell line - cell viability counter screen (AID 743041; also: nearly all actives have a fitted effect of over 45% in size). In a few lines:
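In this qHTS counter assay, fluorescence intensity after CellTiter-Fluor addition indicated viability of MDA-kb2 AR-luc cells given compounds and R1881 for 16 h at 37C.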

A short description of test [15]: qHTS assay for identifying genotoxic compounds that show differential cytotoxicity against isogenic chicken DT40 cell lines with known DNA damage response pathways - Rev3 mutant cell line (AID 743014). Also: nearly all actives have a fitted effect of over 55% in size. Also: potency is read from the fitted curve at half-maximal effect.
For test [16], the target named is Glucocorticoid receptor (Homo sapiens) (UniProt P04150). As to the kind of experiment: qHTS assay to identify small molecule antagonists of the glucocorticoid receptor (GR) signaling pathway (AID 720692; active = well fitted inhibition curve with a large enough effect in the signal ratio in the repeat runs, not every such curve was filed as active; the % refers to the signal ratio). In a few lines:
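Antagonism was scored as loss of dexamethasone-driven (5 nM final) reporter signal in HeLa cells bearing a glucocorticoid response element–beta-lactamase construct, after 18 h compound exposure at 37 C and 2 h FRET substrate loading.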

Test [17] addresses Androgen receptor (Homo sapiens) (UniProt P10275). Description: qHTS assay to identify small molecule agonists of the androgen receptor (AR) signaling pathway (AID 743036; active = well fitted activation curve with a large enough effect in the signal ratio in the repeat runs, with a control signal flat, not every such curve was filed as active; the % refers to the signal ratio). The method, boiled down:
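Beta-lactamase under UAS control, stably integrated in HEK293 GripTite cells, reports receptor activation. After 16 h compound treatment, cells received FRET substrate for 2 h at room temperature before fluorescence reading.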

The target is the same in test [18]. As to the kind of experiment: qHTS assay to identify small molecule antagonists of the androgen receptor (AR) signaling pathway using the MDA cell line (AID 743042; also: nearly all actives have a fitted effect of over 55% in size). The method, boiled down:
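MDA-kb2 cells (human breast carcinoma, stably carrying an MMTV-luciferase reporter responsive to AR and GR) were plated at 3,000 cells/well and preincubated 5 hr at 37C, then given compound plus R1881 agonist for 16 h. ONE-Glo luminescence was read.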
% is scaled to controls: 0 for no effect and ±100 for the full control effect.

Sequence of Glucocorticoid receptor (Homo sapiens) (P04150 whole entry, looked up): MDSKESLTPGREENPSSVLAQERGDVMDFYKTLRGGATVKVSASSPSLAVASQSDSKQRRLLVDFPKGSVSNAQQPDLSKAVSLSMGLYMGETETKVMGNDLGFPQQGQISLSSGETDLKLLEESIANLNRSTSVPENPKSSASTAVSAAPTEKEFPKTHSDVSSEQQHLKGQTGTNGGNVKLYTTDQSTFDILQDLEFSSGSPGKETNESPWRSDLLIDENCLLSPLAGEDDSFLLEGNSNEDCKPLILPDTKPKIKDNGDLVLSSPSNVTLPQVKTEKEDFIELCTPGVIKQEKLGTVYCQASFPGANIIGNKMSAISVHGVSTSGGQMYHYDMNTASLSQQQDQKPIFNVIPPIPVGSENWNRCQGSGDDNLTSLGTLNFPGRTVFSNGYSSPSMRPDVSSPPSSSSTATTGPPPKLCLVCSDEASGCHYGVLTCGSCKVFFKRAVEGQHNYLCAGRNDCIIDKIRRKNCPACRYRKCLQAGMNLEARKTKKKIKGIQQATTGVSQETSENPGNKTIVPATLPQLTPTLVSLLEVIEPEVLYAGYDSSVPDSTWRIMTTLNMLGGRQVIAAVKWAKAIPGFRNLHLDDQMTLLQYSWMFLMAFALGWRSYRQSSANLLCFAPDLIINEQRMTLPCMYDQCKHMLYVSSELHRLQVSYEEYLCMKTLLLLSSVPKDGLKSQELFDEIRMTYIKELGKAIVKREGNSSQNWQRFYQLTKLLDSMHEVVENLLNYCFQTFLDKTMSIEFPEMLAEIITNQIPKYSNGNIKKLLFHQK
Sequence of Androgen receptor (Homo sapiens) (P10275 whole entry, looked up): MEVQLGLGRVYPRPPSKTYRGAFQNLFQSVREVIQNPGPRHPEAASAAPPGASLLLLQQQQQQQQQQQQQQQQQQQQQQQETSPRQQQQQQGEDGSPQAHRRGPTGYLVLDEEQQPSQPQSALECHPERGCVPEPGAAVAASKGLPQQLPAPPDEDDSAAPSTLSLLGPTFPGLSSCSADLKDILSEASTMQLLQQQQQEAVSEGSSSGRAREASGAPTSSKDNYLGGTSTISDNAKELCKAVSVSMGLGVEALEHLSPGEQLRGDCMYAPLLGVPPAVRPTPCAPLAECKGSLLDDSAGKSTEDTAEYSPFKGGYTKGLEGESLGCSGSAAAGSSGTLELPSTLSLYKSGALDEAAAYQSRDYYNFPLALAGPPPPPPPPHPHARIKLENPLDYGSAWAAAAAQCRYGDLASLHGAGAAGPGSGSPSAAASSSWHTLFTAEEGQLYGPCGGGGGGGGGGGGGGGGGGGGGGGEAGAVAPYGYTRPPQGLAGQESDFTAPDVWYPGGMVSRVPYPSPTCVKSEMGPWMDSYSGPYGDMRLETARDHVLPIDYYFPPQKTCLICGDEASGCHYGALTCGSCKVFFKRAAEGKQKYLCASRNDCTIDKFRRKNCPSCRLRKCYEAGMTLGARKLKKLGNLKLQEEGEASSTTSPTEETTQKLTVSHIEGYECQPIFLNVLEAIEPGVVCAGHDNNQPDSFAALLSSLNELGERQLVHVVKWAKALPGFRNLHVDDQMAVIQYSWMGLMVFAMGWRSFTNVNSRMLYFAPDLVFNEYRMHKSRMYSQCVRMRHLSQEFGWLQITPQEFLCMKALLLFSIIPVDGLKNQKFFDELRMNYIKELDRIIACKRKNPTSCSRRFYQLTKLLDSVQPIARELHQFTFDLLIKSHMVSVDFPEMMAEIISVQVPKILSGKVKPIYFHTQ

Turning to `COc1ccc(C)cc1`, the molecule was called inactive in [1], in [3], in [4], in [5] and in test [7]. Moreover, the Potency entry in [2], in [6], in test [8], in test [9], in test [10] and in test [11] was “inactive” in each case. Besides, the Potency result in test [12], in test [13] and in test [14] was “inactive” in each case.

Take `CCC1CCC(CCC(=O)O)C1` (stereo not drawn): the result in test [1], in [3], in test [4], in [5] and in test [7] was inactive. The Potency result in test [2], in test [6], in test [8], in [9], in test [10] and in test [11] was “inactive” in each case. Moreover, the Potency result in [12] and in test [13] was “inactive” each time.

Take `CC(C)(C)CCCCCCOC(=O)c1ccccc1C(=O)OCCCCCCC(C)(C)C`: the call in test [1], in test [3], in test [4], in [5] and in test [7] was inactive. Further, the Potency entry in test [2], in [6], in [8], in test [9], in test [10] and in test [11] was “inactive” throughout. Also, the Potency result in test [15], in [12], in test [13] and in [14] was “inactive” throughout.

`CCCCCCC(O)CCCCCCCCCCC(=O)OC` (stereo not drawn): the molecule was called inactive in test [1], in [3], in [4], in test [5] and in test [7]. The Potency entry in test [2], in [6], in test [8], in test [9], in test [10] and in [11] was “inactive” each time. Moreover, the Potency in test [12] was 68.6 µM (active).

As for `O=[N+]([O-])c1ccc2ncccc2c1`, the call in test [1], in test [3], in test [4], in test [5] and in [7] was inactive. Moreover, the Potency entry in test [2], in [6], in [8], in test [9], in test [10] and in test [11] was “inactive” in each case. Also, the Potency result in test [15], in [12], in test [13] and in test [14] was “inactive” each time.

Take `CC[C@@H](CO)NCCN[C@@H](CC)CO`: the fluorescence, % of fluorescein in [1] is -0.0101% [at 18.6 µM]. Moreover, the fluorescence, % of fluorescent control is 0.0181% [at 18.6 µM] in test [2], 0.0179% [at 18.6 µM] in test [4], 0.0488% [at 18.6 µM] in [6] and -0.0204% [at 18.6 µM] in test [8]. Further, the activity change in test [3] is 0.014% [at 18.6 µM]. For the same molecule, in test [5], the fluorescence, % of Rose Bengal was 0.0051% [at 18.6 µM]. Moreover, the fluorescence, % of fluorescein control in [7] is 0.0013% [at 18.6 µM]. For the same molecule, the Potency entry in [10], in test [11] and in test [12] was “inactive” each time.

`CCN(CC)CCOc1ccccc1C(=O)CCc1ccccc1`: the molecule was classed as inactive in test [1], in test [3], in test [4], in [5] and in [7]. Moreover, the Potency result in test [2], in test [6], in test [8] and in [10] was “inactive” in each case. Also, the Potency was 11.9 µM (active) in test [11] and 26.6 µM (active) in test [12].

For the molecule `Cc1ccc2c(c1[N+](=O)[O-])C(=O)c1ccccc1C2=O`, the call in test [1], in test [3], in test [4], in [5] and in test [7] was inactive. For the same molecule, the Potency entry in test [2], in test [6], in test [8], in [10], in test [13] and in [14] was “inactive” each time. Also, the Potency in [12] is 30 µM (active).

As to `CC1CCc2nccnc21` (stereo not drawn), the result in [1], in test [3], in test [4], in test [5] and in test [7] was inactive. Further, the Potency entry in test [2], in test [6], in [8], in [10], in [11] and in [14] was “inactive” throughout. Besides, the Potency in test [12] was 54.5 µM (active).

With `COc1ccc(-c2cc(C(F)F)nn2-c2ccc(S(N)(=O)=O)cc2)cc1F`, the molecule was classed as inactive in test [1], in test [3], in [4], in test [5] and in [7]. Also, the Potency result in [2], in [6], in test [8], in test [10], in test [11] and in test [15] was “inactive” throughout. Further, the Potency entry in test [12] and in test [13] was “inactive” throughout.

For the molecule `C/C(C=O)=C\c1ccccc1`, the call in [1], in test [3], in [4], in test [5] and in test [7] was inactive. Further, the Potency result in test [2], in test [6], in test [8], in test [10], in test [11] and in [15] was “inactive” each time. Moreover, the Potency entry in test [12], in [13] and in test [14] was “inactive” throughout.

With `CCNc1nc(N)nc(Cl)n1`, the molecule was classed as inactive in [1], in test [3], in test [4], in test [5] and in test [7]. Further, the Potency result in test [2], in [6], in [8], in test [10], in test [11] and in test [15] was “inactive” in each case. Besides, the Potency entry in [12] and in test [14] was “inactive” in each case.

Regarding `CC(CN(CCN(CC(C)OCCO)CC(C)OCCO)CC(C)OCCO)OCCO` (stereo not drawn), the molecule was classed as inactive in test [1], in [3], in test [4], in test [5] and in test [7]. The Potency entry in [2], in test [6], in [8], in [10] and in [14] was “inactive” each time. Further, the Potency in [11] is 18.6 µM (active); in test [15] it was 10.5 µM (active); in [12], 20.9 µM (active).

As to `CC(=O)OCC(C)C`, the molecule was called inactive in test [1], in test [3], in [4], in test [5], in [7] and in [17]. The Potency result in test [2], in [6], in test [8], in test [16], in test [10] and in test [11] was “inactive” in each case. The Potency result in [15], in test [12], in [13], in test [14] and in test [18] was “inactive” each time.

Turning to `CNC1CCCN(c2c(F)cc3c(=O)c(C(=O)O)cn(C4CC4)c3c2OC)C1` (stereo not drawn), the molecule was classed as inactive in test [1], in [3], in [4], in [5] and in test [7]. For the same molecule, the Potency entry in [2], in test [6], in test [8], in test [10], in [15] and in test [12] was “inactive” in each case. Moreover, the Potency entry in test [13] and in [14] was “inactive” in each case.
